# Experimental data reported in PubChem BioAssay AID2235 (The Scripps Research Institute Molecular Screening Center, 2010).
# In all, about 320,000 compounds went through this assay and about 2,800 (0.88%) were called active. The sample as a whole holds a higher share of actives than the screen did. A number with no mark means an inactive call.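 Rule for the calls: active = inhibition above the mean inhibition of all tested compounds plus 3 SD, computed separately for each screening campaign (cut at about 15% in these data); inactive = the rest.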
# Biological target: Serine/threonine-protein phosphatase PP1-alpha catalytic subunit (Homo sapiens) (UniProt P62136)
# Sequence (P62136 whole entry, looked up): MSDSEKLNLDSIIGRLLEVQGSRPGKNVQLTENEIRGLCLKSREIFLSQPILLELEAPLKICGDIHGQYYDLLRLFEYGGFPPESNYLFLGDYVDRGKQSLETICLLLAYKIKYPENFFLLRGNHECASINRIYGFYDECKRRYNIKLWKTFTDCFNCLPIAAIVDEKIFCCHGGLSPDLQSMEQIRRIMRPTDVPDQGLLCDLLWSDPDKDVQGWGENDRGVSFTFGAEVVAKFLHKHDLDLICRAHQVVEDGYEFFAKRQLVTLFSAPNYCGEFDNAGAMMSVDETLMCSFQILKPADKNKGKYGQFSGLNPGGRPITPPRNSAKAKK
# Test: inhibition of human PP1 catalytic subunit – biochemical, fluorescence, OMFP substrate, single point, counter-screen for PP5 inhibitor project, primary screen (AID 2235)
# Conditions: purified PP1alpha, at 6.7 µM, hits give high values
row,SMILES,inhibition
1,Cc1cc(N/N=C\c2ccc(Br)cc2)nc(-n2nc(C)cc2C)n1,21.7% (active)
2,C=CCn1c(=N)n(CC(O)COc2ccc(OC)cc2)c2ccccc21 (stereo not given),-0.92%
3,COCC(=O)Nc1c(I)c(C(=O)NCC(O)CO)c(I)c(C(=O)N(C)CC(O)CO)c1I (stereo not given),-5.4%
4,O=C(N/N=C/C=C/c1ccco1)c1cccs1,-2.08%
5,O=S(=O)(NCCc1ccccn1)c1cc(Cl)cc(Cl)c1O,-3.07%
6,O=C(N=C1SC2CS(=O)(=O)CC2N1c1cc(Cl)ccc1Cl)C1CC1 (stereo not given),18.9% (active)
7,Cc1nc2c(C(=O)NCc3ccc4c(c3)OCO4)c[nH]n2c(=O)c1Cc1ccccc1F,42.6% (active)
8,CC1CCCCN1S(=O)(=O)CCNC(=O)c1ccccc1 (stereo not given),-2.78%
9,COC(C[C@@H](O)C[C@@H](O)[C@H](C)OCc1ccccc1)OC,0.46%
10,Cc1nc(/N=C(\N)NC(=O)NC2CCCCC2)nc2ccccc12,18.6% (active)
11,O=C(CCCN1C(=O)/C(=C/c2ccccc2)SC1=S)Nc1ccc(O)cc1,1.67%
12,Cc1nn(-c2ccc([N+](=O)[O-])cc2)c(N)c1-c1ccccc1,-0.19%
13,Cc1ccc(Oc2nc3ccccc3n3c(C)nnc23)cc1,-3.88%
14,Cc1sc(NC(=O)C2C3CCC(O3)C2C(=O)O)c(C(=O)OC(C)C)c1-c1ccc(Cl)cc1 (stereo not given),10.9%
15,CC(=O)c1c(C)[nH]c(C(=O)OCC(=O)Nc2sc3c(c2C#N)CCCC3)c1C,8.8%
16,C/C(=N\NC(=O)CC(C)C)c1c(C(F)(F)F)[nH]n(-c2nc3ccccc3s2)c1=O,4.43%
17,CN(CCOc1ccccc1)C(=O)c1cc(-c2ccco2)nc2ccccc12,11%
18,Oc1c(C(c2ccccn2)N2CCOCC2)ccc2cccnc12 (stereo not given),78.5% (active)
19,COc1cccc(NC(=O)C(Sc2nnnn2C)c2ccccc2)c1 (stereo not given),-7.84%
20,Cc1nn(C)c(Oc2ccc(Cl)cc2)c1C=O,-4.58%

row,SMILES,inhibition
1,CC(=O)Nc1ccc(C(=O)Nc2nc(-c3cc(C)n(Cc4ccccc4)c3C)cs2)cc1,3.86%
2,CC(C)(C)c1ccc(Oc2ccc(N)cc2)cc1,1.18%
3,COc1ccc2nc(NC(=O)NC3CCCCC3)sc2c1,0.1%
4,COc1ccc2nc(Nc3nc(-c4ccncc4)cs3)sc2c1,15.7% (active)
5,Cc1ccc(CSc2nc(-c3ccccc3)c(C#N)c(=O)[nH]2)cc1,14.2%
6,CCc1ccc(CNC(=O)C2CC(=O)N(CCc3ccc(C)cc3)C2)cc1 (stereo not given),-3.41%
7,Cc1ccc(-n2nc3ccc(NC(=O)/C=C/c4ccco4)cc3n2)cc1C,19.2% (active)
8,O=C(O)c1cc([N+](=O)[O-])c(Nc2cccc3ccccc23)c([N+](=O)[O-])c1,3.7%
9,CCn1cc(CN2CCCC(CNS(=O)(=O)Cc3ccccc3)C2)cn1 (stereo not given),0.72%
10,Cc1ccc(-c2nn(-c3ccccc3)cc2/C=C2\SC(=S)N(CCCCCC(=O)O)C2=O)o1,23.8% (active)
11,O=C(CCC1CCCC1)N=C1SC2CS(=O)(=O)CC2N1Cc1ccccc1 (stereo not given),5.06%
12,O=C(C1CCCO1)N1CCN(S(=O)(=O)c2ccc(Br)cc2)CC1 (stereo not given),0%
13,CN(C(=O)CSc1nnc(-c2n[nH]c3ccccc23)o1)c1ccccc1,-3.45%
14,COc1ccc(NC(=O)CN(C)C(=O)c2cc(C3CC3)nn2-c2ccccc2)cc1,-0.28%
15,CCO/N=C(/C)c1c(O)cc(-c2ccccc2)n(-c2ccccc2)c1=O,-2.6%
16,CCOC(=O)c1c(Cc2ccc(Cl)cc2)c[nH]c1C,0.15%
17,O=S(=O)(c1ccc(F)cc1)N1CCN(C(=S)NCc2ccco2)CC1,-1.26%
18,Cn1c(=N)n(CC(O)c2ccccc2)c2ccccc21 (stereo not given),-1.18%
19,Cc1ccc(-c2nn(-c3ccccc3)cc2/C=C/C(=O)Nc2cccc(S(N)(=O)=O)c2)cc1,2.13%
20,C/C(CC(O)(/C=N/O)c1ccccc1)=N\O (stereo not given),31.4% (active)

row,SMILES,inhibition
1,O=S(=O)(c1cccc(-c2cn3ccccc3n2)c1)N1CCCC1,-0.43%
2,COc1ccc(N2C(=O)C(CC(=O)Nc3ccccc3)N(Cc3ccc(OC)c(OC)c3)C2=O)cc1 (stereo not given),-2.83%
3,Cc1ccc(NC(=O)N2CCC(c3nc4c(nnn4Cc4c(F)cccc4Cl)c(=O)[nH]3)CC2)cc1,4.5%
4,CN(C)c1nc(Nc2ccc(Cl)c(Cl)c2)nc(N(C)C)n1,0.07%
5,O=C(NCc1ccccc1)C(c1cccnc1)N(C(=O)c1csnn1)c1ccc(F)cc1 (stereo not given),8.74%
6,C#CCOCCOCCOCCNc1nc(N2CCN(C(=O)CCCCCCCCCCNC(=O)[C@H]([C@@H](C)CC)n3cc(CCCCN=C(N)N)nn3)CC2)nc(N2CCN(C(=O)CCCCCCCCCCNC(=O)[C@H](CO)n3cc(CCCSC)nn3)CC2)n1,53.8% (active)
7,COc1ccc(NS(=O)(=O)c2ccc(C)c(C(=O)NCC(c3cccs3)N3CCOCC3)c2)cc1 (stereo not given),-0.23%
8,COc1ccc(C2=NN(C(=O)CSc3nnnn3C)C(c3ccco3)C2)cc1 (stereo not given),-2.47%
9,CCc1ccc(NC(=O)CSc2nnc(-c3cnccn3)n2Cc2ccco2)cc1,2.61%
10,CSCc1nnc(NC(=O)c2ccc(S(=O)(=O)N3CCCCC3C)cc2)o1 (stereo not given),16.8% (active)
11,CCCn1c(C)cc(-c2csc(NC(=O)CCc3nc4ccccc4c(=O)[nH]3)n2)c1C,15.3% (active)
12,Cc1cccc2cc(CN(Cc3ccc4c(c3)OCO4)Cc3nnnn3C3CCCC3)c(=O)[nH]c12,-2.51%
13,COc1ccc(CCNC(=O)C2CC3Cn4c(nc5cc(C)c(C)cc54)C3N2C)cc1 (stereo not given),-2.39%
14,O=C(O)c1cccc(N=NN2CCCCCC2)c1,2.62%
15,OC(CNCCc1ccc(Cl)cc1Cl)COc1ccccc1 (stereo not given),10.6%
16,CC1=NN(c2ccccc2)C(=O)C1C(=O)c1ccc([N+](=O)[O-])cc1 (stereo not given),-1.75%
17,Cc1cccc(NC(=O)c2ccc(S(=O)(=O)N(C)CC3CCCO3)cc2)c1C (stereo not given),0.75%
18,Cc1cc(C)cc(NC(=O)Cn2cnc3c(nnn3Cc3ccc(F)cc3)c2=O)c1,8.94%
19,COc1ccc(-c2nnc(SCC(=O)Nc3cccnc3Cl)n2C)cc1,-4.29%
20,CCOc1cccc(-c2nn3c(-c4ccccn4)nnc3s2)c1,16.3% (active)
